Measured values as given in PubChem BioAssay (Tox21).
Inconclusive results are not listed. Calls of active or inactive are those of the source. The call rests on the fitted dose curve; in most records, active means well fitted curve in the direction sought with a large enough effect in the repeat runs; inconclusive means weak or mixed curves; inactive means no such curve, though single readings can be large; an effect the other way counts as inactive or inconclusive.

Tests used:
[1] = qHTS RealTime-Glo MT Cell Viability Assay in HepG2 cells - 40 hour (AID 1224870); further: nearly all actives have a fitted effect of over 50% in size
Outline: (§1)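 HepG2 cells (600/well) mixed with RealTime-Glo MT reagent, settled 5 h at 37 C/5% CO2 before compound addition. Nonlytic NanoLuc luminescence from viable-cell prosubstrate reduction read repeatedly during 40 h treatment at 37 C.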

[2] = A CellTox Green Cytotoxicity Assay to monitor cytotoxicity in HEK293 cells - 40 hour (AID 1224871); further: nearly all actives have a fitted effect of over 45% in size
Outline: (§2)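 Seeding of HEK293 cells together with cytotoxicity dye preceded a 5 h incubation at 37 C/5% CO2. Test compounds in DMSO were then added and fluorescence monitored across 40 h.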

[3] = qHTS RealTime-Glo MT Cell Viability Assay in HEK293 cells - 16 hour (AID 1224872); further: top concentration of the series differs between compounds; nearly all actives have a fitted effect of over 50% in size
Outline: (§3)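 Quantitative high-throughput screen of the Tox21 10K library in HEK293: cells and RealTime-Glo reagents plated together, compound added at 5 h, luminescence monitored through 40 h at 37 C.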

[4] = qHTS RealTime-Glo MT Cell Viability Assay in HepG2 cells - 8 hour (AID 1224873); further: nearly all actives have a fitted effect of over 55% in size
Outline: as §1

[5] = qHTS RealTime-Glo MT Cell Viability Assay in HEK293 cells - 40 hour (AID 1224874); details: RealTime-Glo luminescence; max response: hits give low values; further: nearly all actives have a fitted effect of over 50% in size
Outline: (§4)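 Tox21 screen in HEK293 using RealTime-Glo MT chemistry, with cells and reagent co-dispensed. Luminescence proportional to viable cell number was captured at intervals during 40 h compound exposure at 37 C.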

[6] = A CellTox Green Cytotoxicity Assay to monitor cytotoxicity in HEK293 cells - 24 hour (AID 1224875); further: series mostly up to about 77 µM; nearly all actives have a fitted effect of over 45% in size
Outline: as §2

[7] = A CellTox Green Cytotoxicity Assay to monitor cytotoxicity in HepG2 cells - 16 hour (AID 1224876); further: nearly all actives have a fitted effect of over 45% in size
Outline: (§5)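 Nonlytic assay: viable cells exclude the dye, so fluorescence scales with cell death. HepG2 at 600 cells/well, compounds added after 5 h, signal read across 40 h.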

[8] = qHTS RealTime-Glo MT Cell Viability Assay in HepG2 cells - 32 hour (AID 1224877); further: nearly all actives have a fitted effect of over 55% in size
Outline: (§6)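 Compound treatment began 5 h after plating HepG2 cells (600/well) with NanoLuc luciferase and prosubstrate. Plates stayed at 37 C for 40 h; luminescence was captured at six time points, 0 h through 40 h.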

[9] = A CellTox Green Cytotoxicity Assay to monitor cytotoxicity in HepG2 cells - 24 hour (AID 1224878); further: nearly all actives have a fitted effect of over 45% in size
Outline: as §5

[10] = A CellTox Green Cytotoxicity Assay to monitor cytotoxicity in HepG2 cells - 40 hour (AID 1224879); further: nearly all actives have a fitted effect of over 40% in size
Outline: as §5

[11] = qHTS RealTime-Glo MT Cell Viability Assay in HEK293 cells - 0 hour (AID 1224880)
Outline: as §4

[12] = A CellTox Green Cytotoxicity Assay to monitor cytotoxicity in HEK293 cells - 32 hour (AID 1224881); further: nearly all actives have a fitted effect of over 40% in size
Outline: as §2

[13] = A CellTox Green Cytotoxicity Assay to monitor cytotoxicity in HepG2 cells - 0 hour (AID 1224882); further: nearly all actives have a fitted effect of over 35% in size
Outline: as §5

[14] = A CellTox Green Cytotoxicity Assay to monitor cytotoxicity in HepG2 cells - 32 hour (AID 1224883); further: nearly all actives have a fitted effect of over 50% in size
Outline: as §5

[15] = A CellTox Green Cytotoxicity Assay to monitor cytotoxicity in HEK293 cells - 8 hour (AID 1224884); further: nearly all actives have a fitted effect of over 35% in size
Outline: as §2

[16] = qHTS RealTime-Glo MT Cell Viability Assay in HepG2 cells - 16 hour (AID 1224885); further: nearly all actives have a fitted effect of over 50% in size
Outline: as §6

[17] = qHTS RealTime-Glo MT Cell Viability Assay in HEK293 cells - 24 hour (AID 1224886)
Outline: as §3

[18] = qHTS RealTime-Glo MT Cell Viability Assay in HEK293 cells - 8 hour (AID 1224887)
Outline: as §4

[19] = A CellTox Green Cytotoxicity Assay to monitor cytotoxicity in HEK293 cells - 16 hour (AID 1224888); further: nearly all actives have a fitted effect of over 35% in size
Outline: as §2

[20] = qHTS RealTime-Glo MT Cell Viability Assay in HepG2 cells - 0 hour (AID 1224889); further: nearly all actives have a fitted effect of over 50% in size
Outline: as §6
On the % scale 0 is the no-effect control and ±100 the full control effect.

CCCC/C=C/C=C\C=O
inactive: outcome [1] | Potency [2] | Potency [3] | outcome [4] | max response [5] 0.84% | outcome [6] | outcome [7] | outcome [8] | outcome [9] | Potency [10] | Potency [11] | Potency [12] | outcome [13] | Potency [14] | Potency [15] | outcome [16] | Potency [17] | Potency [18] | outcome [19] | Potency [20]

CCCCNC1CC(C)(C)NC(C)(C)C1
inactive: outcome [1] | Potency [2] | Potency [3] | outcome [4] | max response [5] 10.4% | outcome [6] | outcome [7] | outcome [8] | outcome [9] | Potency [10] | Potency [11] | Potency [12] | outcome [13] | Potency [14] | Potency [15] | outcome [16] | Potency [17] | Potency [18] | outcome [19] | Potency [20]

CCC(CC)CO
inactive: outcome [1] | Potency [2] | Potency [3] | outcome [4] | max response [5] 3.01% | outcome [6] | outcome [7] | outcome [8] | outcome [9] | Potency [10] | Potency [11] | Potency [12] | outcome [13] | Potency [14] | Potency [15] | outcome [16] | Potency [17] | Potency [18] | outcome [19] | Potency [20]

CC(=O)/C=C/C1C(C)=CCC(C)C1(C)C (centres undefined)
inactive: outcome [1] | Potency [2] | Potency [3] | outcome [4] | max response [5] 1.21% | outcome [6] | outcome [7] | outcome [8] | outcome [9] | Potency [10] | Potency [11] | Potency [12] | outcome [13] | Potency [14] | Potency [15] | outcome [16] | Potency [17] | Potency [18] | outcome [19] | Potency [20]

COc1ccc(OC)c(Cl)c1
inactive: outcome [1] | Potency [2] | Potency [3] | outcome [4] | max response [5] 5.92% | outcome [6] | outcome [7] | outcome [8] | outcome [9] | Potency [10] | Potency [11] | Potency [12] | outcome [13] | Potency [14] | Potency [15] | outcome [16] | Potency [17] | Potency [18] | outcome [19] | Potency [20]

COC(=O)c1ccccc1C(=O)c1ccc(OCCN2CCCCC2)cc1
inactive: outcome [1] | Potency [2] | Potency [3] | outcome [4] | max response [5] -12% | outcome [6] | outcome [7] | outcome [8] | outcome [9] | Potency [10] | Potency [11] | Potency [12] | outcome [13] | Potency [14] | Potency [15] | outcome [16] | Potency [17] | Potency [18] | outcome [19]

CN(CCOc1ccc(NS(C)(=O)=O)cc1)CCc1ccc(NS(C)(=O)=O)cc1
inactive: outcome [1] | Potency [2] | Potency [3] | outcome [4] | max response [5] -0.0536% | outcome [6] | outcome [7] | outcome [8] | outcome [9] | Potency [10] | Potency [11] | Potency [12] | outcome [13] | Potency [14] | Potency [15] | outcome [16] | Potency [17] | Potency [18] | outcome [19] | Potency [20]

Cc1cc(Cl)c(C)cc1Cl
inactive: outcome [1] | Potency [2] | Potency [3] | outcome [4] | max response [5] 6.26% | outcome [6] | outcome [7] | outcome [8] | outcome [9] | Potency [10] | Potency [11] | Potency [12] | outcome [13] | Potency [14] | Potency [15] | outcome [16] | Potency [17] | Potency [18] | outcome [19] | Potency [20]

N#Cc1ccc(C(=O)O)cc1
inactive: outcome [1] | Potency [2] | Potency [3] | outcome [4] | max response [5] 3.59% | outcome [6] | outcome [7] | outcome [8] | outcome [9] | Potency [10] | Potency [11] | Potency [12] | outcome [13] | Potency [14] | Potency [15] | outcome [16] | Potency [17] | Potency [18] | outcome [19] | Potency [20]

COc1ccc(-c2cc(=O)c3c(O)cc(O[C@@H]4O[C@H](CO[C@@H]5O[C@@H](C)[C@H](O)[C@@H](O)[C@H]5O)[C@@H](O)[C@H](O)[C@H]4O)cc3o2)cc1O
inactive: outcome [1] | Potency [2] | Potency [3] | outcome [4] | max response [5] 1.76% | outcome [6] | outcome [7] | outcome [8] | outcome [9] | Potency [10] | Potency [11] | Potency [12] | outcome [13] | Potency [14] | Potency [15] | outcome [16] | Potency [17] | Potency [18] | outcome [19] | Potency [20]

Brc1ccc(-c2ccccc2)cc1
inactive: outcome [1] | Potency [2] | Potency [3] | outcome [4] | max response [5] 1.08% | outcome [6] | outcome [7] | outcome [8] | outcome [9] | Potency [10] | Potency [11] | Potency [12] | outcome [13] | Potency [14] | Potency [15] | outcome [16] | Potency [17] | Potency [18] | outcome [19] | Potency [20]

CN1C(C)(C)CCCC1(C)C
inactive: outcome [1] | Potency [2] | Potency [3] | outcome [4] | max response [5] -1.11% | outcome [6] | outcome [7] | outcome [8] | outcome [9] | Potency [10] | Potency [11] | Potency [12] | outcome [13] | Potency [14] | Potency [15] | outcome [16] | Potency [17] | Potency [18] | outcome [19] | Potency [20]
